Paper PMC7862700, “An all-to-all approach to the identification of sequence-specific readers for epigenetic DNA modifications on cytosine”

Tests used:
Assay in all cases: DAPPL (digital affinity profiling via proximity ligation, sequencing); 10 mM Tris-HCl pH 7.5, 50 mM NaCl, 1 mM DTT, 4% glycerol, room temperature, 30 min; GST-TFs on glutathione beads, 16-mer random dsDNA library, 0.1% formaldehyde crosslink after washing; high values mean tight binding
[1] = molecular target: T1, ELK1 (Homo sapiens, UniProt P19419 1-428); conditions: protein: recombinant; tags: N-terminal GST; dsDNA, one strand shown
T1 sequence: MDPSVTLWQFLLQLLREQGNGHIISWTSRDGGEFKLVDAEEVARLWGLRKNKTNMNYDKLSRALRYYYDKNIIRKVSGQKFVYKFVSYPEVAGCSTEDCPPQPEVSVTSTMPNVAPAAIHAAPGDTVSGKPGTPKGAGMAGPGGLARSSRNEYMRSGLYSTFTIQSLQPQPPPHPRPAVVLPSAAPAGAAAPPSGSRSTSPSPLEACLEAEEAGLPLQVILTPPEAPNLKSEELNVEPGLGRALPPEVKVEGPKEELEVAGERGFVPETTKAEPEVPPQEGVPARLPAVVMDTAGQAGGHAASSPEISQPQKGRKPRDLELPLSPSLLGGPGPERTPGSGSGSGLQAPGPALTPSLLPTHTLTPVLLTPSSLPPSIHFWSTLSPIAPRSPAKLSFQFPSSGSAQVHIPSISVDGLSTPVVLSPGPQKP
Summary of the method: (§1)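 After expression in yeast as GST fusions, human transcription factors were bound to glutathione beads, DNA-barcoded and mixed with a tag-only sample. The pools were incubated with 200 nmole of a 16-mer random double-stranded DNA library in Tris/NaCl/DTT/glycerol buffer (30 min, room temperature), washed and crosslinked with 0.1% formaldehyde. Proximity ligation with BsaI/T4 ligase ran for 1 h at 37 °C, before PCR amplification and sequencing on an Illumina NextSeq500. Binding signal is a hexamer's read frequency for a factor divided by its frequency for the tag-only sample.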

[2] = molecular target: T2, GABPA (Homo sapiens, UniProt Q06546 1-454); conditions: protein: recombinant; tags: N-terminal GST; dsDNA, one strand shown
T2 sequence: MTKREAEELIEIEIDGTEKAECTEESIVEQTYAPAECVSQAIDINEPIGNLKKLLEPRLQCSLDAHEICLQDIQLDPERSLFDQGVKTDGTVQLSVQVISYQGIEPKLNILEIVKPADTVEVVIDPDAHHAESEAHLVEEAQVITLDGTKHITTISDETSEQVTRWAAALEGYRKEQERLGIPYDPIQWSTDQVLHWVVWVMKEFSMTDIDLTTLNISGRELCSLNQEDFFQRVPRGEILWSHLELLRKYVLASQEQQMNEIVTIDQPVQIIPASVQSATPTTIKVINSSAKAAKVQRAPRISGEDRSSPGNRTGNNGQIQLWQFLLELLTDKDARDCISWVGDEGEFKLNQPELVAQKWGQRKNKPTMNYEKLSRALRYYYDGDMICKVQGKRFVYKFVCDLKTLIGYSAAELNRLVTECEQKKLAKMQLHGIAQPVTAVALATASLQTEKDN
Summary of the method: as §1

[3] = molecular target: T3, ERG (Homo sapiens, UniProt P11308 1-479); conditions: protein: recombinant; tags: N-terminal GST; dsDNA, one strand shown
T3 sequence: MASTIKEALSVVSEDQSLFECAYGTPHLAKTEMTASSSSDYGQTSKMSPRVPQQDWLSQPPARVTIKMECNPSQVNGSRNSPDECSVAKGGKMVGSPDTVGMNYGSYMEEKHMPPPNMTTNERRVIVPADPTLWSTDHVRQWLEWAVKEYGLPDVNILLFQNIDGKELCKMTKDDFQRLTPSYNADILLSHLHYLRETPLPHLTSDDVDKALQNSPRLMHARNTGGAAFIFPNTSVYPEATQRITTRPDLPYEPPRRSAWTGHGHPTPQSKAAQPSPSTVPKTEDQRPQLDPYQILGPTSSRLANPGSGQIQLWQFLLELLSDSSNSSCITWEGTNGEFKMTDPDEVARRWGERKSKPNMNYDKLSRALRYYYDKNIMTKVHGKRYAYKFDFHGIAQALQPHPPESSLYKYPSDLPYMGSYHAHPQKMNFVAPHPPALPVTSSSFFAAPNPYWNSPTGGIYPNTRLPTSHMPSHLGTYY
Summary of the method: as §1

[4] = molecular target: ELF1 (Homo sapiens, UniProt P32519 1-619); conditions: protein: recombinant; tags: N-terminal GST; dsDNA, one strand shown
Sequence of ELF1 (P32519 whole entry): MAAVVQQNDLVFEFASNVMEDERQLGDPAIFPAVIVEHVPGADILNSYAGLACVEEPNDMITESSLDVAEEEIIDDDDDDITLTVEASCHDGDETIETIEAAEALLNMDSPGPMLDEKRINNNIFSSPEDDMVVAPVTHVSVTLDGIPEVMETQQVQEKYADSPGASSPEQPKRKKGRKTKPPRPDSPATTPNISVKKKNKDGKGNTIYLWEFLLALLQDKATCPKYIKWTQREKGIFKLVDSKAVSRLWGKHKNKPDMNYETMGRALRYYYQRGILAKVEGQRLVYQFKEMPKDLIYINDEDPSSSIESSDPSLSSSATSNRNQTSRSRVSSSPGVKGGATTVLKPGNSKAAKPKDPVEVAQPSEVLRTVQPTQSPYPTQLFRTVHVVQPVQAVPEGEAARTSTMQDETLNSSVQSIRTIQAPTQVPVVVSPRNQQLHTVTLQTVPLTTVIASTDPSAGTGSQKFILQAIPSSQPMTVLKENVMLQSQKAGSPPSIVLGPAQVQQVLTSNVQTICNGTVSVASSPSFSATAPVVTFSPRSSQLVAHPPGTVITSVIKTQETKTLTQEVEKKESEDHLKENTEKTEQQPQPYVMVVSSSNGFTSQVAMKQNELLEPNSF
Summary of the method: as §1

[5] = molecular target: SPI1 (Homo sapiens, UniProt P17947 1-270); conditions: protein: recombinant; tags: N-terminal GST; dsDNA, one strand shown
Summary of the method: as §1

[6] = molecular target: SPIB (Homo sapiens, UniProt Q01892 1-262); conditions: protein: recombinant; tags: N-terminal GST; dsDNA, one strand shown
Sequence of SPIB (Q01892 whole entry): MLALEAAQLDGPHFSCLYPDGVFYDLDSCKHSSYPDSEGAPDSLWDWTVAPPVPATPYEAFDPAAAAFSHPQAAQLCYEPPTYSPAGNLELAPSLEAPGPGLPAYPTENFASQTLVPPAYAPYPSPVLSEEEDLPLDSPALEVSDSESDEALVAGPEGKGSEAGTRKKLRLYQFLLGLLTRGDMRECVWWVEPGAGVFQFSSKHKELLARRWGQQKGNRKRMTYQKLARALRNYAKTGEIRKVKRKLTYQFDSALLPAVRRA
Summary of the method: as §1

[7] = molecular target: HSF1 (Homo sapiens, UniProt Q00613 1-529); conditions: protein: recombinant; tags: N-terminal GST; chain copies: 3; dsDNA, one strand shown
Sequence of HSF1 (Q00613 whole entry): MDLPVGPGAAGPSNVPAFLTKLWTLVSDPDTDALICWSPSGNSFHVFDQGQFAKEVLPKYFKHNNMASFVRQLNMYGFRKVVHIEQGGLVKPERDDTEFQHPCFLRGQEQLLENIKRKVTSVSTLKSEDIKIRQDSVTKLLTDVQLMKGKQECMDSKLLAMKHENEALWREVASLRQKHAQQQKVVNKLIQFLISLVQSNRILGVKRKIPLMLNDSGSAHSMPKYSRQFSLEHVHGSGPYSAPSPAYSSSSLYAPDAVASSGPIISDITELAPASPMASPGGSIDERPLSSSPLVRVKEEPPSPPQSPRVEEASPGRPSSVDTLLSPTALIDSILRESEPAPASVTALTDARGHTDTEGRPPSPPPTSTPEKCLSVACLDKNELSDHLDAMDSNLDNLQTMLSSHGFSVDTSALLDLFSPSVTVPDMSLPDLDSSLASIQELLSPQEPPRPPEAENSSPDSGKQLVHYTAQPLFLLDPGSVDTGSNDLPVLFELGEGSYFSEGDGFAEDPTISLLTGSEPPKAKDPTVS
Summary of the method: as §1

[8] = molecular target: T4, SPIC (Homo sapiens, UniProt Q8N5J4 1-248); conditions: protein: recombinant; tags: N-terminal GST; dsDNA, one strand shown
T4 sequence: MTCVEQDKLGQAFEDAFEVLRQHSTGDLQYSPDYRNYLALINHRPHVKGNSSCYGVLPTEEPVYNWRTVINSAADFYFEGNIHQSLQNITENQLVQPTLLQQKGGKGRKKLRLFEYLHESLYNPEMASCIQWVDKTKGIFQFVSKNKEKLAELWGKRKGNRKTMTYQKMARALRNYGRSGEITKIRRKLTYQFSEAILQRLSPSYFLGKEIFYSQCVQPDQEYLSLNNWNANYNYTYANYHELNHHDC
Summary of the method: as §1

[9] = molecular target: T5, ELK4 (Homo sapiens, UniProt P28324-2 1-405); conditions: protein: recombinant; tags: N-terminal GST; dsDNA, one strand shown
T5 sequence: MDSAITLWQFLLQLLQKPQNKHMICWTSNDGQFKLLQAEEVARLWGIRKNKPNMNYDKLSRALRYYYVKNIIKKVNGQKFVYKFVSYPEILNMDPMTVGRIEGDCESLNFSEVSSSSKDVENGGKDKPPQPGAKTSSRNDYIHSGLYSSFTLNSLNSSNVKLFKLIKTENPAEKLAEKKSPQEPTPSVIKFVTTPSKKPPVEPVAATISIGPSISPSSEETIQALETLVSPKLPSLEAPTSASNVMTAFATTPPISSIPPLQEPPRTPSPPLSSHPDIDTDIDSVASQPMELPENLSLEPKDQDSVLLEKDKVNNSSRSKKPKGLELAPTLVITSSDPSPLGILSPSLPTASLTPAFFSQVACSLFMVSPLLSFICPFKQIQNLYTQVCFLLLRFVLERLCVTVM
Summary of the method: as §1

[10] = molecular target: T6, ETV3L (Homo sapiens, UniProt Q6ZN32 1-361); conditions: protein: recombinant; tags: N-terminal GST; dsDNA, one strand shown
T6 sequence: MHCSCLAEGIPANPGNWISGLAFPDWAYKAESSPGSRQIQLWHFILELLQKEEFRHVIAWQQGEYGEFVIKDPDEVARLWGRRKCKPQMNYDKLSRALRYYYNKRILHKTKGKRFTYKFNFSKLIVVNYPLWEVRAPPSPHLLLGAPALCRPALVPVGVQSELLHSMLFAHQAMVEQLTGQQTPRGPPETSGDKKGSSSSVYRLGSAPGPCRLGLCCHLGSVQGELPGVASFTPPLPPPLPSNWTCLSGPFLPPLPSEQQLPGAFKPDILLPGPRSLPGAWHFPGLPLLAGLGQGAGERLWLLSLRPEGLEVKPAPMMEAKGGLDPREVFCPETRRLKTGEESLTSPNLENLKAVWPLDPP
Summary of the method: as §1

[11] = molecular target: T7, ETS2 (Homo sapiens, UniProt P15036 1-469); conditions: protein: recombinant; tags: N-terminal GST; dsDNA, one strand shown
T7 sequence: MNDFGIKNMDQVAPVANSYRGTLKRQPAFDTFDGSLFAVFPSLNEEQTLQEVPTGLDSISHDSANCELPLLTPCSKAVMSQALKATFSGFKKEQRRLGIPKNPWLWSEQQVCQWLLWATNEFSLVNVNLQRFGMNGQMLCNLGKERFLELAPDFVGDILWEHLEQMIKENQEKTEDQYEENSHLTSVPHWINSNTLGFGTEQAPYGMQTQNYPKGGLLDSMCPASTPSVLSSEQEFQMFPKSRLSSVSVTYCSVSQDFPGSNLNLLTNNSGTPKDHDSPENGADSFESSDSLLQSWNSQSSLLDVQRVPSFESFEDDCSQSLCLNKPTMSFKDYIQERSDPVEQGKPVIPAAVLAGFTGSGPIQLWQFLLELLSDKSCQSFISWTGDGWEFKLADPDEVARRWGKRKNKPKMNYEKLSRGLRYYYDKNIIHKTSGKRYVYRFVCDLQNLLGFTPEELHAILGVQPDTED
Summary of the method: as §1

[12] = molecular target: T8, ETV7 (Homo sapiens, UniProt Q9Y603 1-341); conditions: protein: recombinant; tags: N-terminal GST; dsDNA, one strand shown
T8 sequence: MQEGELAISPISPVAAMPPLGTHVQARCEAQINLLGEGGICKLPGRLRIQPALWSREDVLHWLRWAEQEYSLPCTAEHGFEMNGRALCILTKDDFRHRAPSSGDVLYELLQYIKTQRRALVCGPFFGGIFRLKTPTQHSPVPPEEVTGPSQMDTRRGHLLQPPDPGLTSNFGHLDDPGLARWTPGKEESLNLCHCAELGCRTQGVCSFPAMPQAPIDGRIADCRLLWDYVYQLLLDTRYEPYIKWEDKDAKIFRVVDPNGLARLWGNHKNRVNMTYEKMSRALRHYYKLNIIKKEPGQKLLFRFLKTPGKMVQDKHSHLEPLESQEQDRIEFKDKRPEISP
Summary of the method: as §1

[13] = molecular target: ETV6 (Homo sapiens, UniProt P41212 1-452); conditions: protein: recombinant; tags: N-terminal GST; dsDNA, one strand shown
Sequence of ETV6 (P41212 whole entry): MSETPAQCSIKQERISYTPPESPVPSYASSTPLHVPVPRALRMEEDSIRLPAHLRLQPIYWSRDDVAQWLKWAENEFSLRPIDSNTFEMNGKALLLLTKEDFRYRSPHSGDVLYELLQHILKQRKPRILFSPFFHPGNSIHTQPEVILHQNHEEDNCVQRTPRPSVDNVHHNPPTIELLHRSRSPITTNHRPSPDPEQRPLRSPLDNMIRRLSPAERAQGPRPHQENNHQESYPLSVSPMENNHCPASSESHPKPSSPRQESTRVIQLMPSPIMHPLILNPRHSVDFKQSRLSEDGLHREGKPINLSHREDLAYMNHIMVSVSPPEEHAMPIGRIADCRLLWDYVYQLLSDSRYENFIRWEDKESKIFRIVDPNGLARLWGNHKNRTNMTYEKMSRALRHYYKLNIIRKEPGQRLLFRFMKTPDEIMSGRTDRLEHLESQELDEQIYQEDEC
Summary of the method: as §1

[14] = molecular target: T9, ETV2 (Homo sapiens, UniProt O00321 1-342); conditions: protein: recombinant; tags: N-terminal GST; dsDNA, one strand shown
T9 sequence: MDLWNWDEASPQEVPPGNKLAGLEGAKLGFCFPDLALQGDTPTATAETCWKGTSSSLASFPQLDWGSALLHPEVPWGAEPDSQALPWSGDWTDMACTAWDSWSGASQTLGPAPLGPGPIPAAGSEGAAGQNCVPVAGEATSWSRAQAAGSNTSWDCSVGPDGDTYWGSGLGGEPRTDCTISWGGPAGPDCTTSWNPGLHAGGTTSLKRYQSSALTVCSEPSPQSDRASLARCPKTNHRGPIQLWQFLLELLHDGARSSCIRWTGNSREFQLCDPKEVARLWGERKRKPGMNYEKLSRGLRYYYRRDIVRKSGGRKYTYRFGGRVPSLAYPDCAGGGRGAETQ
Summary of the method: as §1

[15] = molecular target: CRX (Homo sapiens, UniProt O43186 1-299); conditions: protein: recombinant; tags: N-terminal GST; dsDNA, one strand shown
Sequence of CRX (O43186 whole entry): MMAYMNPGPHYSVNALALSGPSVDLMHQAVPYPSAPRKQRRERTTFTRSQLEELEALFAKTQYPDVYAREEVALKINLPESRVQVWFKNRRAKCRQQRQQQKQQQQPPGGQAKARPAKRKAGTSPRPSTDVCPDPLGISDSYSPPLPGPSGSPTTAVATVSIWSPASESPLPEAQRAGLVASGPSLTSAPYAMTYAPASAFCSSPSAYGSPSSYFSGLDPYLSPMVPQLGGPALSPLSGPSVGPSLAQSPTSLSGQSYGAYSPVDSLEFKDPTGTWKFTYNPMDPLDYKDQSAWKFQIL
Summary of the method: as §1

Q: With CACTAG as the sequence, how does the binding signal [1] read?
A: 1.04 fold enrichment (6-mer frequency, TF over GST control)

Q: And the binding signal [2]?
A: 1.02 fold enrichment (6-mer frequency, TF over GST control)

Q: What about the binding signal [3] of the same sequence?
A: 1.04 fold enrichment (6-mer frequency, TF over GST control)

Q: And the binding signal [4]?
A: 1.09 fold enrichment (6-mer frequency, TF over GST control)

Q: And the binding signal [5]?
A: 1.06 fold enrichment (6-mer frequency, TF over GST control)

Q: And the binding signal [6]?
A: 1 fold enrichment (6-mer frequency, TF over GST control)

Q: And the binding signal [7]?
A: 1.24 fold enrichment (6-mer frequency, TF over GST control)

Q: And the binding signal [8]?
A: 1.05 fold enrichment (6-mer frequency, TF over GST control)

Q: And the binding signal [9]?
A: 1.06 fold enrichment (6-mer frequency, TF over GST control)

Q: What about the binding signal [10] of the same sequence?
A: 1.03 fold enrichment (6-mer frequency, TF over GST control)

Q: And the binding signal [11]?
A: 1.01 fold enrichment (6-mer frequency, TF over GST control)

Q: And the binding signal [12]?
A: 1.01 fold enrichment (6-mer frequency, TF over GST control)

Q: And the binding signal [13]?
A: 1.01 fold enrichment (6-mer frequency, TF over GST control)

Q: Which binding signal [7] does the source give for AGGTTC here?
A: 1.18 fold enrichment (6-mer frequency, TF over GST control)

Q: For GTCTGG, which binding signal [7] is on record?
A: 1.06 fold enrichment (6-mer frequency, TF over GST control)

Q: What about the binding signal [14] of the same sequence?
A: 1.02 fold enrichment (6-mer frequency, TF over GST control)

Q: For GGATCA, which binding signal [7] is on record?
A: 1.1 fold enrichment (6-mer frequency, TF over GST control)

Q: And the binding signal [15]?
A: 1.53 fold enrichment (6-mer frequency, TF over GST control)

Q: For ACGCGA, which binding signal [7] is on record?
A: 1.04 fold enrichment (6-mer frequency, TF over GST control)

Q: What about the binding signal [14] of the same sequence?
A: 1.02 fold enrichment (6-mer frequency, TF over GST control)

Q: What does the source list for TAAGAG?
A: binding signal [7]: 1.19 fold enrichment (6-mer frequency, TF over GST control); binding signal [15]: 1.46 fold enrichment (6-mer frequency, TF over GST control)
